In the supplement of paper PMC9135407:
Values joined by “and” are separate entries in the source; they are usually repeats but may differ in a detail not shown here. Equal entries are not always repeated. Structures can show the parent of a compound that is named as a salt. Screen size: about 5,800 compounds; about 620 (11%) showed activity.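 How the source made its calls: active = score above a cut-off or among the top three wells of a plate; in these data no inactive exceeds 0.85.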 For the sample, actives were picked, then their nearest neighbours and some compounds at random.

System: primary human hepatic stellate cells (donor 1)
Test: scaled lipid accumulation score (0 = DMSO-like, 1 = nortriptyline-like); higher = stronger HSC inactivation (lipid re-accumulation), active = hit call of the paper
Conditions: 48 h
[1] = library stock concentration: 1 mM
[2] = library stock concentration: 10 mM
[3] = library stock concentration: 3.33 mM
[4] = library stock concentration: 80 uM
[5] = library stock concentration: 400 uM
[6] = library stock concentration: 2 mM

SMILES: CCCCC[C@H](O)/C=C/[C@@H]1[C@@H](C/C=C/CCCC(=O)O)[C@H](O)C[C@H]1O [5-trans Prostaglandin F2.beta.]
- scaled lipid accumulation score [1]: ≤ 0 (inactive)

SMILES: O=C1OC(O)C(c2cc3ccccc3s2)=C1Br (stereo not given)
- scaled lipid accumulation score [1]: 0.04 (inactive)

SMILES: O=C1O/C(=C/Br)CC[C@H]1c1cccc2ccccc12 [(S)-Bromoenol lactone]
- scaled lipid accumulation score [1]: 0.103 (inactive)

SMILES: COc1cc(C(=O)OCCCN2CCCN(CCCOC(=O)c3cc(OC)c(OC)c(OC)c3)CC2)cc(OC)c1OC [Dilazep dihydrochloride]
- scaled lipid accumulation score: 0.164 (inactive)

SMILES: COc1cc(C(=O)OCCC[NH+]2CCC[NH+](CCCOC(=O)c3cc(OC)c(OC)c(OC)c3)CC2)cc(OC)c1OC.[Cl-].[Cl-] [Dilazep hydrochloride]
- scaled lipid accumulation score [2]: 0.951 (active)

SMILES: COc1cc(C(=O)OCCCN2CCCN(CCCOC(=O)c3cc(OC)c(OC)c(OC)c3)CC2)cc(OC)c1OC.Cl.Cl [Dilazep dihydrochloride]
- scaled lipid accumulation score [2]: 1.06 (active)

SMILES: COc1cc(N)c(Cl)cc1C(=O)OCCCN1CCCCC1
- scaled lipid accumulation score [2]: 0.126 (inactive)

SMILES: COc1cc(C(=O)OCCCN2CCCN(CCCOC(=O)c3cc(OC)c(OC)c(OC)c3)CC2)cc(OC)c1OC.Cl.Cl
- scaled lipid accumulation score [2]: 0.84 (active)

SMILES: COc1cc(C(=O)N2CCOCC2)cc(OC)c1OC [Trimetozine]
- scaled lipid accumulation score (library stock concentration: 7.1 mM): ≤ 0 (inactive)

SMILES: COc1cc(OC)c(C(=O)CCCN2CCCC2)c(OC)c1 [Buflomedil HCl]
- scaled lipid accumulation score [3]: ≤ 0 (inactive)
- scaled lipid accumulation score [2]: ≤ 0 (inactive)

SMILES: COc1cc(N)c(Cl)cc1C(=O)OCCN1CCCCC1
- scaled lipid accumulation score [2]: ≤ -0.007 (inactive)

SMILES: COc1cc(OC)c(C(=O)CCCN2CCCC2)c(OC)c1
- scaled lipid accumulation score [2]: ≤ 0 (inactive)

SMILES: COc1cc(OC)c(C(=O)CCCN2CCCC2)c(OC)c1 [Buflomedil hydrochloride]
- scaled lipid accumulation score: 0.025 (inactive)

SMILES: COc1cc(C(=O)NCCCCCC(=O)O)cc(OC)c1OC [Capobenic acid]
- scaled lipid accumulation score (library stock concentration: 6.1 mM): ≤ 0 (inactive)

SMILES: CC1(C)CCCC2(C)C1CCC1(C)OC(=O)CC12 (stereo not given) [Sclareolide]
- scaled lipid accumulation score [3]: ≤ 0 (inactive)
- scaled lipid accumulation score [2]: 0.09 (inactive)

SMILES: NC(=O)c1ccc(N(C(N)=O)c2c(F)cccc2F)nc1-c1ccc(F)cc1F
- scaled lipid accumulation score [4]: ≤ -0.001 (inactive)
- scaled lipid accumulation score [5]: ≤ -0.001 (inactive) and ≤ -0.005 (inactive)
- scaled lipid accumulation score [6]: ≤ -0.001 (inactive) and 0.083 (inactive)
- scaled lipid accumulation score [3]: ≤ 0 (inactive)
- scaled lipid accumulation score [2]: ≤ 0 (inactive) and 0.012 (inactive) and ≤ -0.005 (inactive)

SMILES: CCCCC[C@H](O)/C=C/[C@H]1[C@H](O)CC(=O)[C@@H]1C/C=C\CCCC(=O)NC(CO)CO [Prostaglandin E2 serinol amide]
- scaled lipid accumulation score [1]: ≤ 0 (inactive)

SMILES: CCN[C@@H]1C[C@H](N)[C@@H](O[C@H]2OC(CN)=CC[C@H]2N)[C@H](O)[C@H]1O[C@H]1OC[C@](C)(O)[C@H](NC)[C@H]1O [Netilmicin sulfate]
- scaled lipid accumulation score (library stock concentration: 3 mM): ≤ 0 (inactive)

SMILES: CC1=C(/C=C/C(C)=C\C=C\C(C)=C\C(=O)O)C(C)(C)CCC1 [9-cis Retinoic acid]
- scaled lipid accumulation score [1]: ≤ -0.021 (inactive)

SMILES: NC1C=CC=C(C(=O)O)C1 (stereo not given) [Gabaculine hydrochloride]
- scaled lipid accumulation score [2]: ≤ 0 (inactive)

SMILES: CCCCC[C@H](O)/C=C/C1=C(CCCCCCC(=O)O)C(=O)CC1 [Prostaglandin B1]
- scaled lipid accumulation score [1]: ≤ 0 (inactive) and ≤ -0.021 (inactive)

SMILES: O=C(NC[C@H]1CN(c2ccc(N3CCOCC3=O)cc2)C(=O)O1)c1ccc(Cl)s1 [Rivaroxaban]
- scaled lipid accumulation score [3]: ≤ 0 (inactive)
- scaled lipid accumulation score [2]: ≤ 0 (inactive)

SMILES: Cc1ccccc1N=Nc1ccc(NC(=O)c2ccnn2C)c(C)c1
- scaled lipid accumulation score [2]: ≤ -0.006 (inactive)

SMILES: Cc1[nH]c(/C=C2\C(=O)Nc3ccccc32)c(C)c1CCC(=O)O [SU-6668 (TSU-68, Orantinib) (10 mM)]
- scaled lipid accumulation score [2]: 0.012 (inactive)

SMILES: CCN(CC)CCNC(=O)c1c(C)[nH]c(/C=C2\C(=O)Nc3ccc(Cl)cc32)c1C
- scaled lipid accumulation score [3]: 0.556 (inactive)

SMILES: CCN(CC)CCNC(=O)c1c(C)[nH]c(/C=C2\C(=O)Nc3ccc(F)cc32)c1C.O=C(O)C[C@H](O)C(=O)O
- scaled lipid accumulation score [6]: 1.66 (active)

SMILES: CCN(CC)CCNC(=O)c1c(C)[nH]c(/C=C2\C(=O)Nc3ccc(F)cc32)c1C [Sunitinib malate]
- scaled lipid accumulation score [4]: ≤ -0.009 (inactive)
- scaled lipid accumulation score [5]: ≤ -0.009 (inactive)
- scaled lipid accumulation score [2]: ≤ -0.07 (inactive) and 0.421 (inactive)

SMILES: CCN(CC)CCNC(=O)c1c(C)[nH]c(/C=C2\C(=O)Nc3ccc(F)cc32)c1C.O=C(O)C[C@H](O)C(=O)O [Sunitinib malate]
- scaled lipid accumulation score [6]: 0.997 (active)

SMILES: CCOC(=O)c1c(C)[nH]c(/C=C2\C(=O)Nc3ccccc32)c1C [VEGF Receptor 2 Kinase Inhibitor I]
- scaled lipid accumulation score [3]: ≤ 0 (inactive)

SMILES: Cc1[nH]c(/C=C2\C(=O)Nc3ccccc32)c(C)c1CCC(=O)O [TSU-68 (SU6668, Orantinib)]
- scaled lipid accumulation score [3]: ≤ 0 (inactive)
- scaled lipid accumulation score [2]: ≤ 0 (inactive)

SMILES: Cc1[nH]c(/C=C2\C(=O)Nc3ccccc32)c(C)c1CCC(=O)O [SU-6668 (TSU-68, Orantinib) (2 mM)]
- scaled lipid accumulation score [6]: 0.047 (inactive)

SMILES: CCN(CC)CCNC(=O)c1c(C)[nH]c(/C=C2\C(=O)Nc3ccc(F)cc32)c1C
- scaled lipid accumulation score [5]: 0.189 (inactive)
- scaled lipid accumulation score [2]: 0.43 (inactive)

SMILES: CCN(CC)CCNC(=O)c1c(C)[nH]c(/C=C2\C(=O)Nc3ccc(F)cc32)c1C [Sunitinib Malate]
- scaled lipid accumulation score [3]: 0.775 (inactive)
- scaled lipid accumulation score [2]: 0.432 (inactive)

SMILES: Cc1[nH]c(/C=C2\C(=O)Nc3ccccc32)c(C)c1CCC(=O)O
- scaled lipid accumulation score [2]: 0.019 (inactive)

SMILES: Cc1[nH]c(/C=C2\C(=O)Nc3ccccc32)c(C)c1CCC(=O)O [SU-6668 (TSU-68, Orantinib) (0.4 mM)]
- scaled lipid accumulation score [5]: 0.175 (inactive)

SMILES: CCC=CCC=CCC=CCC=CCCCCCCC(=O)O [.omega.-3 Arachidonic Acid]
- scaled lipid accumulation score [1]: ≤ 0 (inactive)

SMILES: CCN(CC)CCN(Cc1ccc(-c2ccc(C(F)(F)F)cc2)cc1)C(=O)Cn1c(SCc2ccc(F)cc2)nc(=O)c2c1CCC2
- scaled lipid accumulation score [3]: 0.746 (inactive)
- scaled lipid accumulation score [2]: 0.058 (inactive)

SMILES: COc1ccc(-c2coc3cc(O)ccc3c2=O)cc1 [Formononetin]
- scaled lipid accumulation score [3]: ≤ 0 (inactive)
- scaled lipid accumulation score [2]: ≤ 0 (inactive) and ≤ -0.027 (inactive)

SMILES: Nc1ccc2cn[nH]c2c1
- scaled lipid accumulation score [2]: ≤ 0 (inactive)

SMILES: CC(C)(CO)[C@@H](O)C(=O)NCCC(=O)NCCSSCCNC(=O)CCNC(=O)[C@H](O)C(C)(C)CO
- scaled lipid accumulation score [2]: ≤ 0 (inactive)

SMILES: COC(=O)C1=C(C)NC(C)=C(C(=O)OCCCN2CCC(c3ccccc3)(c3ccccc3)CC2)[C@H]1c1cccc([N+](=O)[O-])c1 [(S)-(+)-Niguldipine hydrochloride]
- scaled lipid accumulation score [2]: ≤ -0.006 (inactive)

SMILES: COC(=O)C1=C(C)NC(C)=C(C(=O)OCCCN2CCC(c3ccccc3)(c3ccccc3)CC2)[C@H]1c1cccc([N+](=O)[O-])c1 [Niguldipine]
- scaled lipid accumulation score (library stock concentration: 7.7 mM): ≤ -0.021 (inactive)

SMILES: Cl.N#Cc1ccc2[nH]cc(CCCCN3CCN(c4ccc5oc(C(N)=O)cc5c4)CC3)c2c1 [Vilazodone HCl]
- scaled lipid accumulation score [2]: 1.1 (active)

SMILES: N#Cc1ccc2[nH]cc(CCCCN3CCN(c4ccc5oc(C(N)=O)cc5c4)CC3)c2c1 [Vilazodone HCl]
- scaled lipid accumulation score [3]: 0.512 (inactive)

SMILES: Cc1c(C(=O)N(C)C2CCCCC2)sc2nc3ccc(N)cc3n12
- scaled lipid accumulation score [2]: 0.01 (inactive)

SMILES: O=C(Nc1ccc2[nH]nc(-c3ccncc3)c2c1)[C@@H]1CCN(CC(=O)N2CCN(c3ccc(-c4ncccn4)cc3)CC2)C1 [listing 1 of 2 here]
- scaled lipid accumulation score [4]: ≤ -0.001 (inactive)
- scaled lipid accumulation score [5]: ≤ -0.001 (inactive)
- scaled lipid accumulation score [6]: ≤ -0.001 (inactive)

SMILES: O=C(Nc1ccc2[nH]ncc2c1)C1CCC1 [Rhodblock 6]
- scaled lipid accumulation score [2]: 0.092 (inactive)

SMILES: O=C(Nc1ccc2[nH]nc(-c3ccncc3)c2c1)[C@@H]1CCN(CC(=O)N2CCN(c3ccc(-c4ncccn4)cc3)CC2)C1 [listing 2 of 2 here]
- scaled lipid accumulation score [2]: 0.909 (active)

SMILES: O=C(OC[C@H]1O[C@@H](OC(=O)c2cc(O)c(O)c(OC(=O)c3cc(O)c(O)c(O)c3)c2)[C@H](OC(=O)c2cc(O)c(O)c(OC(=O)c3cc(O)c(O)c(O)c3)c2)[C@@H](OC(=O)c2cc(O)c(O)c(OC(=O)c3cc(O)c(O)c(O)c3)c2)[C@@H]1OC(=O)c1cc(O)c(O)c(OC(=O)c2cc(O)c(O)c(O)c2)c1)c1cc(O)c(O)c(OC(=O)c2cc(O)c(O)c(O)c2)c1 [Tannic acid]
- scaled lipid accumulation score [2]: ≤ -0.027 (inactive)

SMILES: CCc1cc(Cl)c(OC)c(C(=O)NC[C@@H]2CCCN2CC)c1O.Cl [Eticlopride hydrochloride]
- scaled lipid accumulation score [2]: 0.978 (active)

SMILES: CCc1cc(Cl)c(OC)c(C(=O)NC[C@@H]2CCCN2CC)c1O
- scaled lipid accumulation score [2]: 0.351 (inactive)

SMILES: CCN1CCC[C@H]1CNC(=O)c1c(O)c(Cl)cc(Cl)c1OC [Raclopride]
- scaled lipid accumulation score [2]: ≤ 0 (inactive) and ≤ -0.006 (inactive)

SMILES: CCN1CCC[C@H]1CNC(=O)c1c(O)c(Cl)cc(Cl)c1OC [S(+)-Raclopride L-tartrate]
- scaled lipid accumulation score [2]: ≤ 0 (inactive)

SMILES: CCCCC[C@H](O)/C=C/[C@@H]1[C@@H](C/C=C\CCCC(=O)O)[C@@H](O)C[C@@H]1O [9a,11b-Prostaglandin F2]
- scaled lipid accumulation score [1]: ≤ -0.021 (inactive)

SMILES: CCCCC[C@H](O)/C=C/[C@@H]1[C@@H](C/C=C\CCCC(=O)O)[C@@H](O)C[C@@H]1O [11.beta.-Prostaglandin F2.alpha.]
- scaled lipid accumulation score [1]: ≤ 0 (inactive)

SMILES: CCCCCCCCCCCCCCCCCCCCCCCCCCCCCCO [n-Triacontanol]
- scaled lipid accumulation score [1]: 0.026 (inactive)

SMILES: O=C(O)Cc1ccccc1Nc1c(Cl)cccc1Cl
- scaled lipid accumulation score [2]: ≤ 0 (inactive)

SMILES: O=C(O)Cc1ccccc1Nc1c(Cl)cccc1Cl [Diclofenac Sodium]
- scaled lipid accumulation score [3]: ≤ 0 (inactive)
- scaled lipid accumulation score [2]: 0.007 (inactive)

SMILES: O=C(O)Cc1ccccc1Nc1c(Cl)cccc1Cl [Diclofenac (sodium salt)]
- scaled lipid accumulation score [1]: ≤ 0 (inactive)

SMILES: O=C(O)Cc1ccccc1Nc1c(Cl)cccc1Cl [Diclofenac Diethylamine]
- scaled lipid accumulation score [3]: ≤ 0 (inactive)
- scaled lipid accumulation score [2]: ≤ 0 (inactive)

SMILES: Cl.Cl.Clc1ccccc1CNC[C@H]1CC[C@H](CNCc2ccccc2Cl)CC1
- scaled lipid accumulation score [2]: 1.48 (active)

SMILES: O=C(O)Cc1ccccc1Nc1c(Cl)cccc1Cl [Diclofenac Potassium]
- scaled lipid accumulation score [3]: ≤ 0 (inactive)
- scaled lipid accumulation score [2]: ≤ 0 (inactive)

SMILES: COc1ccccc1CNCCCCCCNCCCCCCCCNCCCCCCNCc1ccccc1OC [Methoctramine tetrahydrochloride]
- scaled lipid accumulation score [2]: 0.621 (inactive)

SMILES: O=C(O)Cc1ccccc1Nc1c(Cl)cccc1Cl [Diclofenac sodium]
- scaled lipid accumulation score: 0.036 (inactive)
- scaled lipid accumulation score (library stock concentration: 6.3 mM): 0.003 (inactive)
- scaled lipid accumulation score [2]: ≤ -0.07 (inactive) and ≤ 0 (inactive)
